The values below come from PubChem BioAssay AID1498 (National Center for Advancing Translational Sciences (NCATS), 2009).

SMILES strings stand for the structures. Results filed as inconclusive are left out. Active and inactive are the calls of the source. Calls come from the whole dose curve.

The assay in a line: Confirmation Concentration-Response Assay for Modulators of Lamin A Splicing. To be noted: RFP activity: RFP channel at top concentration, at 46.1 µM; ratio activity: GFP/RFP ratio at top concentration, at 46.1 µM. The source says:
NCGC Assay Overview: Hutchinson-Gilford Progeria Syndrome (HGPS) is a pediatric premature aging disease caused by a spontaneous mutation in the lamin A/C (LMNA) gene. The mutation activates a cryptic splice site in the LMNA pre-mRNA which results in production of a pre-lamin A protein that cannot be processed properly. The mutant protein accumulates in the nucleus and negatively affects numerous cellular functions. Correction of the splicing defect in HGPS patient cells using a targeted oligonucleotide (exo11) leads to reversal of the cellular disease phenotypes. To identify small molecule modulators of aberrant LMNA splicing, a homogenous assay was constructed in HeLa cells that used a GFP containing minigene to report on correction of aberrant splicing in lamin A and a RFP (DsRed2) to report on cell viability, uniformity and nonspecific effects on the assay signal. This assay was adapted to laser-scanning microplate cytometry (Acumen, TTP Labtech) where miniaturization of the assay to a 1,536-well plate format was possible. Select compounds active in the primary screen (AID 1487) were chosen for confirmation based on potency, efficacy, SAR and activity in other assays in PubChem and at NCGC. References: Bowen, W. P.; Wylie, P. G. Application of Laser-Scanning Fluorescence Microplate Cytometry in High Content Screening. Assay Drug Dev Technol 2006;4:209-221. Scaffidi P, Misteli T. Reversal of the cellular phenotype in the premature aging disease Hutchinson-Gilford progeria syndrome. Nat. Med. 2005;11:440-445.
NCGC Assay Protocol Summary: Reagents/Controls: Stable clones expressing DsRed2 and lamin A-EGFP were generated by Cell and Molecular Technologies in S3 HeLa cells. HeLa cells were prepared for the assay when they were 70-90% confluent. The cells were counted and resuspended in Opti-MEM I (no phenol red; Gibco), 2% FBS, 1% penicillin/ streptomycin (Gibco) at concentration of 120 cells/uL concentration. The suspension was passed through a Falcon basket filter with pore size 40um (Beckton Dickson). Control titrations: column […] 1536-well plate contained a sixteen point titration (1:2 dilutions) in duplicate of ancitabine (Sigma: A8598) beginning at 40 uM final concentration. Column 2 contained a sixteen point titration (1:2 dilutions) of cycloheximide beginning at 1.4 mM final concentration. Column 3 contained ancitabine at 40 uM and column 4 contained was the vehicle control (0.5% DMSO final concentration). Assay Steps: 5 uL of HeLa cells were plated in Aurora LoBase black clear bottom (cyclic-olefin polymer) 1536-well plates at a final density of 600 cells/well. Controls and library compounds were added with a 1536-well pin array using the Kalypsys pin-tool. The plates were then incubated for 48 hrs in a cell-culture incubator (37 °C; 5% CO2, 98% humidity). Following incubation the plates were read on the Acumen Explorer using the 488 nm laser. Data was collected on objects between 10 and 100 um in size. Cell objects were defined by a 15 um width x 10 um depth filter. The ratio of the total object intensity in PMT1 (500-530 nm emission; GFP) over PMT3 (575-640 nm emission; RFP) was calculated for analysis. Keywords: NIH Roadmap, MLSCN, MLI, MLSMR, qHTS, NCGC, lamin A, Progeria, RNA splicing.

Turning to `c1ccc(C2OCCN3CCCCC23)cc1` (stereo unspecified), the RFP activity is -2.54%, the result was inactive and the ratio activity was -7.51%.

Turning to `CN1C(=O)CCS(=O)(=O)[C@@H]1c1ccc(Cl)cc1`, the RFP activity was -19.9%, the result was inactive and the ratio activity was -2.66%.
